Wnt act – activators of Wnt/beta-catenin signaling | 1.2% of 300,000 active | AID 743398 | activation, % at 9.35 µM | Wnt/beta-catenin reporter cell assay, activator, plate reader; in the data active = activation above about 30%, passing the limit was not always enough; inconclusive = no clear call, values can overlap the other calls;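 also: 0% = neutral control wells and 100% = positive control wells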
PvdQ acylase – P. aeruginosa PvdQ acylase inhibition | purified PvdQ acylase, fluorescence plate reader | inhibition, % at 10 µM | 0.063% of 340,000 active | AID 488965; in the data active = inhibition above about 30%, passing the limit was not always enough; inconclusive = no clear call, values can overlap the other calls;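 also: 0% = vehicle neutral wells and 100% = reference inhibitor wells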
Vif imaging – inhibitors of HIV Vif. AID 602346. HEK293T cells, Vif self-association by quenched fluorescence, imaging, 24 h. inhibition, % at 7.49 µM. 0.35% of 340,000 active; in the data active = inhibition above about 50%, passing the limit was not always enough; inconclusive = no clear call, values can overlap the other calls; inactive = below about 31%
MITF act – increases MITF-driven TRPM1 promoter luciferase signal; SK-MEL-5 TRPM1-promoter luciferase, 24 h; % of positive control, neutral wells = 0; activation, % at 12.5 µM; 0.75% of 300,000 active; AID 588334;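 active = mean activation of at least 80% with every replicate also reaching 80%; inconclusive = mean reaches 80% but some replicate falls short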;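 also: 0% = neutral control wells and 100% = parthenolide positive control wells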
Glyco luc inh – blocks N-linked glycosylation in D54 reporter cells; D54 ERlucT glycosylation luciferase reporter, 24 h; percent of 100 nM tunicamycin response; reporter increase, % at 12.5 µM; 0.23% of 360,000 active;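 active = mean luciferase reporter signal, scaled so untreated is 0 and the glycosylation-blocking control 100, at or above a set limit in every replicate; inconclusive = mean reaches the limit but not every replicate does; inactive = mean below the limit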;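 also: luciferase carries N-glycosylation sites so blocking glycosylation raises the light; 0% = median of neutral control wells and 100% = median of 100 nM tunicamycin wells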
esBAF inh – blocks esBAF chromatin remodeling in mouse ES cells. 2% of 350,000 active. reporter increase, % at 12.5 µM. Bmi1-luciferase knock-in reporter, 24 h; 100% = twice the neutral-well signal; in the data active = activation above about 40%; inconclusive = no clear call, values can overlap the other calls;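 also: 0% = median of the plate's neutral control wells and 100% = double that signal; a rise in the Bmi1 reporter signal indicates esBAF inhibition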
* hit, by the source's call; ? = inconclusive; . = not tested or not shown. Most compounds without a hit are left out; they make up all but 2.9% or so of the library.

SMILES	Wnt act	PvdQ acylase	Vif imaging	MITF act	Glyco luc inh	esBAF inh
O=C(O)c1ccc(Sc2nnnn2-c2ccccc2)c([N+](=O)[O-])c1	9	-2	-14	3	0	-3
CNC[C@H]1Oc2ccc(NC(=O)NC3CCCCC3)cc2CC(=O)N([C@@H](C)CO)C[C@@H]1C	.	.	.	.	.	-5
CO[C@@H]1CN(C)C(=O)c2cc(NC(=O)C3CC3)ccc2OC[C@H](C)N(C(C)=O)C[C@H]1C	.	.	.	.	.	4
O=C(/C=C/c1ccc2c(c1)OCO2)c1ccc(O)cc1O	?	1	-6	64	8	27
C[C@H]1CN([C@@H](C)CO)C(=O)c2cc(NS(=O)(=O)c3ccc(Cl)cc3)ccc2O[C@H]1CN(C)C(=O)Nc1cccc2ccccc12	.	.	.	.	.	-1
C/C=C/c1ccc([C@@H]2[C@@H](C#N)N(c3ncc(CC)s3)[C@H]2CO)cc1	.	.	.	.	.	0
Cc1ccccc1Nc1c(-c2ccc(N3CCOCC3)cc2)nc2ncccn12	8	-11	2	8	-3	53*
C[C@H]1CN([C@@H](C)CO)C(=O)c2cccc(NC(=O)c3nc4ccccc4s3)c2O[C@H]1CN(C)CC1CC1	.	.	.	.	.	2
CCOC(=O)C1=C(COC(=O)c2cccc(N(C)C)c2)NC(=O)NC1C (stereo not given)	38*	6	1	78	-1	60*
COc1ccc(NC(=O)C2(C)Cc3c(-c4ccc(NC(C)=O)cc4)ccnc3O2)cn1 (stereo not given)	-7	.	11	.	-1	-9
CCN(CC)c1ccc(Nc2nc(-c3cccnc3)cs2)cc1	29	-15	-2	112*	-3	60*
O=C(NCc1ccc2c(c1)OCO2)[C@@H]1[C@@H](CO)[C@@H]2Cn3c(cccc3=O)[C@H]1N2Cc1ccccc1	.	.	.	.	.	3
COCc1cc(C)nc2sc(C(=O)Nc3cccc(OC)c3)c(N)c12	-2	-6	-1	.	-3	67*
N#CC(c1ccc(Cl)nn1)c1ccc(Cl)cc1Cl (stereo not given)	.	114*	-3	-1	-2	-6
CC1CCCCC1NC(=O)CO/N=C/c1ccccc1OC(F)F (stereo not given)	-6	-13	91*	-6	-1	.
CC(C)NC(=O)N(C)C[C@@H]1Oc2ccc(NS(=O)(=O)c3cccs3)cc2C(=O)N([C@H](C)CO)C[C@H]1C	.	.	.	.	.	-1
Cc1ccc(NC(=O)CCC(=O)c2cccs2)cc1	41*	9	2	.	2	6
COC(=O)CNc1c(-c2ccccn2)nc2ccc(Br)cn12	40*	-14	7	.	-9	15
O=C(C[C@@H]1CC[C@H](NC(=O)c2ccc3c(c2)OCO3)[C@@H](CO)O1)NC1Cc2ccccc2C1	.	.	.	.	.	-1
Cc1ccc(NC(=O)CSc2nccn2Cc2ccco2)cc1	21	4	-4	54	-2	56*
CCCNC(=O)C[C@H]1C[C@@H]2c3cc(NC(=O)CC4CC4)ccc3O[C@@H]2[C@@H](CO)O1	.	.	.	.	.	2
O=C(Nc1ccc(OC(F)(F)F)cc1)c1cnc2n(c1=O)CCS2	9	-18	-7	7	2	48*
Cc1ccc(Oc2nnc(-c3ccccc3)c3ccccc23)cc1	0	5	1	22	-9	8
COc1ccc(C(=O)/C=C/c2ccc(OC)c(O)c2)c(F)c1	.	-4	-3	7	55*	.
C[C@@H](O)C#Cc1cnc2c(c1)C(=O)N([C@@H](C)CO)C[C@H](C)[C@H](CN(C)Cc1ccc(-c3ccccc3)cc1)O2	.	.	.	.	.	2
SMILES	Wnt act	PvdQ acylase	Vif imaging	MITF act	Glyco luc inh	esBAF inh
COc1ccc2cc3cc(C(=O)NCCC(C)C)oc3nc2c1	7	-25	-11	32	4	9
COc1ccc(-c2csc(N(CC(C)C)C(=O)c3ccco3)n2)cc1	2	5	-9	2	-3	10
Cc1ccc(/C=C/C(=O)N2CCCC(C)C2)cc1 (stereo not given)	-2	-4	-2	88*	-11	.
CCN1C(=O)c2cccc3c(S(=O)(=O)Nc4nc(C)cs4)ccc1c23	0	0	60*	-7	7	-12
Cn1c(=O)cc(OCC(=O)NC2CCCCC2)c2ccccc21	-1	0	23	.	4	-8
C[C@@H]1CCCCO[C@H](CN(C)S(=O)(=O)c2cccs2)[C@@H](C)CN([C@H](C)CO)C(=O)c2cc(NS(C)(=O)=O)ccc2O1	.	.	.	.	.	-2
CCCC#Cc1cnc2c(c1)C(=O)N([C@@H](C)CO)C[C@@H](C)[C@H](CN(C)C(=O)c1cnccn1)O2	.	.	.	.	.	6
CCNC(=O)[C@@H]1[C@@H](CO)[C@@H]2Cn3c(ccc(-c4cccc(F)c4)c3=O)[C@H]1N2C(=O)c1ccccn1	.	.	.	.	.	-4
O=C(NC(=O)c1ccc(F)cc1F)Nc1ccc(Cl)cc1	33*	5	18	64	3	.
CC(=O)c1ccc(Nc2nc(C)cc(C)n2)cc1	22	-9	-1	66	1	50*
Cc1cc(/C=C2\C(=O)NN(c3ccccc3)C2=O)c(C)n1-c1ccccc1O	13	-8	4	43	-7	58*
CCOc1ccc(C(=O)Nc2ncccc2Cl)cc1	.	-2	2	73	0	66*
CCOC(=O)c1ccc(Nc2ncccc2[N+](=O)[O-])cc1	20	44*	8	66	-10	?
COc1ccc(N/C=C\C(=O)c2ccc3c(c2)OCO3)cc1	75*	1	5	53	-6	.
CCc1ccccc1-n1c(SCC(=O)N2CCCC2)nnc1-c1ccccn1	65*	-13	.	1	-1	-3
C[C@@H]1CN([C@@H](C)CO)C(=O)c2cc(-c3ccc(F)cc3)cnc2O[C@H]1CN(C)C(=O)C1CCC1	.	.	.	.	.	4
O=C(Nc1nc2ccccc2[nH]1)c1cccs1	46*	-4	2	62	-8	-6
COc1ccc(CNC(=O)C[C@H]2CC[C@H]3[C@H](COc4ccc(NC(C)=O)cc4C(=O)N3C)O2)cc1	.	.	.	.	.	-4
CC(C)N(CC(=O)Nc1ccc(Cl)cc1C(F)(F)F)C(=O)CCl	-1	11	-1	-7	34*	.
CC(C)(C)NC(=O)CSc1nc(-c2ccc(F)cc2)cs1	38*	2	0	71	-7	.
CCCNC(=O)N1C[C@H](C)[C@H](OC)CN(C)C(=O)c2ccc(NS(C)(=O)=O)cc2OC[C@@H]1C	.	.	.	.	.	-4
C[C@@H]1CN([C@@H](C)CO)C(=O)c2cc(C#CCN(C)C)cnc2O[C@@H]1CN(C)Cc1ccc(C(=O)O)cc1	.	.	.	.	.	-2
O=C1CC(/C=C/c2ccccc2)=Nc2ccccc2N1	0	-7	-25	26	2	9
Cn1c(/C(C#N)=C(\O)c2cccc(F)c2)nc2ccccc21	5	3	0	2	1	21
O=c1c2ccccc2cnn1CCOc1cccc(Br)c1	21	-5	6	-2	-1	49*
CN1CCN(C(=O)C[C@@H]2CC[C@H]3[C@@H](COC[C@@H](O)CN3C(=O)Cc3ccccc3)O2)CC1	.	.	.	.	.	-7

Compound activity from PubChem BioAssay.
